Reference: PubChem BioAssay (NCATS)
Results filed as inconclusive are left out. Activity calls are given as the source filed them. Calls follow the shape of the dose curve; as a rule, active = well fitted curve in the direction sought with a large enough effect; inconclusive = small, poorly fitted or top-dose-only effect, or another doubt; inactive = no such curve, though single readings can be large; an effect the other way counts as inactive or inconclusive.

Tests used:
[1] = HPAF-II Cancer Cell Toxicity qHTS against the NCATS CANVASS Library (AID 1347346); conditions: HPAF-II viability, CellTiter-Glo ATP luminescence, 72 h; series mostly up to 76 µM; also: nearly all actives have a fitted effect of over 55% in size
Outline: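 Cytotoxicity read-out was CellTiter-Glo luminescence after 72 h at 37 degrees C exposure of HPAF-II cells (1000/well) to compounds in an 11-point titration.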

[2] = UWB1.289 Cancer Cell Toxicity qHTS against the NCATS CANVASS Library (AID 1347347); conditions: UWB1.289 viability, CellTiter-Glo luminescence, 72 h; series mostly up to 76 µM; also: nearly all actives have a fitted effect of over 60% in size
Outline: (§1)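 Cells were seeded at 1000 per well, allowed 4 h at 37 degrees C/5% CO2, then pin-treated with an 11-point compound series. After 72 h, viability was read as CellTiter-Glo luminescence following 15min at room temperature.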

[3] = OV-SAHO Cancer Cell Toxicity qHTS against the NCATS CANVASS Library (AID 1347348); conditions: OV-SAHO viability, CellTiter-Glo luminescence, 72 h; series mostly up to 76 µM; also: nearly all actives have a fitted effect of over 55% in size
Outline: as §1

[4] = Panc-1005 Cancer Cell Toxicity qHTS against the NCATS CANVASS Library (AID 1347349); conditions: Panc-1005 viability, CellTiter-Glo luminescence, 72 h; series mostly up to 76 µM; also: nearly all actives have a fitted effect of over 60% in size
Outline: as §1

[5] = SW1088 Cancer Cell Toxicity qHTS against the NCATS CANVASS Library (AID 1347350); conditions: SW1088 viability, CellTiter-Glo luminescence, 72 h; series mostly up to 38.3 µM; also: nearly all actives have a fitted effect of over 75% in size
Description: (§2) Natural products and their derivatives continue to be wellsprings of nascent therapeutic potential. However, many laboratories have limited resources for biological evaluation, leaving their previously isolated or synthesized compounds largely or completely untested. To address this issue, the Canvass library of natural products was assembled (https://tripod.nih.gov/canvass), in collaboration with academic and industry researchers, for quantitative high-throughput screening (qHTS) across a diverse set of cell-based and biochemical assays. The pure (>85% purity by liquid chromatography/mass spectrometry [LC/MS]) Canvass library of 346 natural products were submitted by 45 academic laboratories and companies around the world. […] The library was formatted into 1536-well plates and evaluated in 50 qHTS (in an 11-pnt concentration series) bioassays with broad scope of disease-relevant mechanisms. The resulting data set from 50 different assays was then systematically analyzed to identify overall trends and specific natural products with interesting biological activities. […]
Cancer Cell Toxicity protocol for cell lines COV-362, OV-KATE, OV-SAHO, UWB1.289, UWB1.289-WTBRCA1, HEK-293, HPAF-II, Panc-1005, SW1088, or U-118MG. […] Luminescence signal was acquired via the ViewLux plate reader (PerkinElmer) using a clear filter, 2 second exposure and 2x binning settings.

[6] = U-118MG Cancer Cell Toxicity qHTS against the NCATS CANVASS Library (AID 1347351); conditions: U-118MG viability, CellTiter-Glo luminescence, 72 h; series mostly up to 76 µM
Outline: as §1

[7] = COV-362 Cancer Cell Toxicity qHTS against the NCATS CANVASS Library (AID 1347352); conditions: COV-362 viability, CellTiter-Glo luminescence, 72 h; series mostly up to 76 µM
Description: as §2
Cancer Cell Toxicity COV-362, OV-KATE, OV-SAHO, UWB1.289, UWB1.289-WTBRCA1, HEK-293, HPAF-II, Panc-1005, SW1088, and U-118MG-screen protocol. […] Luminescence signal was acquired via the ViewLux plate reader (PerkinElmer) using a clear filter, 2 second exposure and 2x binning settings.

[8] = A2780 Cisplatin Sensitive Ovarian Cancer Cell Toxicity qHTS against the NCATS CANVASS Library (AID 1347353); conditions: A2780 ovarian cancer viability, ATPLite luminescence, 72 h; at 91.4 µM (top of the series) unless noted; also: nearly all actives have a fitted effect of over 60% in size
Outline: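 Cisplatin-sensitive A2780 ovarian cells (750/well) received compound in 11 concentrations, and were incubated 72 h at 37 °C. ATP content was measured by ATPLite luminescence; bortezomib served as control.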

[9] = UWB1.289-WTBRCA1 Cancer Cell Toxicity qHTS against the NCATS CANVASS Library (AID 1347354); conditions: UWB1.289-WTBRCA1 viability, CellTiter-Glo luminescence, 72 h; at 76 µM (top of the series) unless noted
Outline: (§3)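 Toxicity was measured as CellTiter-Glo luminescence after 72 h exposure to an 11-point compound series. Compound was added to 1000 cells/well 4 h after seeding.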

[10] = HEK-293 Cancer Cell Toxicity qHTS against the NCATS CANVASS Library (AID 1347355); conditions: HEK-293 viability, CellTiter-Glo luminescence, 72 h; series mostly up to 46.1 µM; also: nearly all actives have a fitted effect of over 65% in size
Outline: as §3

Measured: outcome

O=C(O)Cc1c[nH]c2ccc(O)cc12
inactive: all assays above

CC(=O)NCCc1c[nH]c2ccc(O)cc12
inactive: [1] | [2] | [3] | [4] | [5] | [6] | [7] | [8] inactive [at 46.1 µM] | [9] inactive [at 38.3 µM] | [10]
